This is part of a sample that, as a whole, favours compounds with a hit. Of some 83,000 tested, about 20% had one in any assay.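 Cell lines were cultured in 96-well plates, exposed to a single compound concentration, and assessed for percent growth 48 hours later.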 Active and inactive are the calls of the source. How the source made its calls: active means growth percent below 10; inactive means the rest.
Key:
Experiment in all cases: NCI-60 one-dose screen, 48 h (100 = growth as untreated, 0 = no growth, -100 = all killed)
Settings in all cases: 10 µM unless noted
DU-145 prostate = system: DU-145 prostate
K-562 leukemia = system: K-562 leukemia
MALME-3M melanoma = system: MALME-3M melanoma
MDA-MB-231 breast = system: MDA-MB-231 breast
RXF 393 renal = system: RXF 393 renal
SF-268 CNS = system: SF-268 CNS
SF-295 CNS = system: SF-295 CNS
SF-539 CNS = system: SF-539 CNS
UACC-257 melanoma = system: UACC-257 melanoma
M14 melanoma = system: M14 melanoma

Measured: growth

COc1ccc(C2=C(c3cc(OC)c(OC)c(OC)c3)C(=O)CC2)cc1
active: DU-145 prostate -19.3% | RXF 393 renal 1.23% | SF-295 CNS 9.47% | SF-539 CNS 0.222% | M14 melanoma 2.99%
inactive: K-562 leukemia 20.5% | MALME-3M melanoma 35.3% | MDA-MB-231 breast 17.2% | SF-268 CNS 33% | UACC-257 melanoma 65.4%

COc1ccc(C(=O)N2NC(=O)/C(=C/c3ccccc3F)N=C2c2ccccc2)cc1
inactive: DU-145 prostate 115% | K-562 leukemia 104% | MALME-3M melanoma 109% | MDA-MB-231 breast 106% | RXF 393 renal 106% | SF-268 CNS 105% | SF-295 CNS 101% | SF-539 CNS 131% | UACC-257 melanoma 99.7% | M14 melanoma 111%

CN(C)c1oc(C2OC2c2ccccc2)nc1C#N (stereo not drawn)
inactive: DU-145 prostate 107% | K-562 leukemia 106% | MALME-3M melanoma 95.9% | MDA-MB-231 breast 87.3% | RXF 393 renal 86.7% | SF-268 CNS 95.7% | SF-295 CNS 98.8% | SF-539 CNS 104% | UACC-257 melanoma 83% | M14 melanoma 104%

CCOC(=O)/C(C#N)=C1/C(=O)Nc2ccccc21
inactive: DU-145 prostate 123% | K-562 leukemia 132% | MALME-3M melanoma 108% | MDA-MB-231 breast 116% | RXF 393 renal 117% | SF-268 CNS 122% | SF-295 CNS 113% | SF-539 CNS 99.7% | UACC-257 melanoma 123% | M14 melanoma 94.6%

COc1ccc(NC(=O)CSc2nc(-c3ccc(OC)c(OC)c3)cc(-c3cc(OC)c(OC)c(OC)c3)n2)cc1
inactive: DU-145 prostate 112% | K-562 leukemia 95.7% | MALME-3M melanoma 128% | MDA-MB-231 breast 91.9% | RXF 393 renal 101% | SF-268 CNS 102% | SF-295 CNS 126% | UACC-257 melanoma 111%

O=[N+]([O-])c1cc(S(=O)(=O)Oc2ccccc2)ccc1Cl
active: DU-145 prostate -81% | K-562 leukemia 1.22% | MALME-3M melanoma -68.8% | M14 melanoma -21.5%
inactive: MDA-MB-231 breast 40.7% | RXF 393 renal 35% | SF-268 CNS 24.2% | SF-295 CNS 28.7% | UACC-257 melanoma 45.4%

OCCCCCCNc1ncnc2cc(Cl)ccc12
inactive: DU-145 prostate 104% | K-562 leukemia 84.6% | MALME-3M melanoma 100% | MDA-MB-231 breast 99.7% | RXF 393 renal 116% | SF-268 CNS 97.2% | SF-295 CNS 99% | SF-539 CNS 92.8% | UACC-257 melanoma 90.7% | M14 melanoma 96.3%

Oc1ccc2cc(Br)ccc2c1-c1c(O)ccc2cc(Br)ccc12
inactive: DU-145 prostate 78.2% | K-562 leukemia 54% | MALME-3M melanoma 97.9% | MDA-MB-231 breast 50.1% | RXF 393 renal 59.8% | SF-268 CNS 53.8% | SF-295 CNS 76.5% | SF-539 CNS 82% | UACC-257 melanoma 82.6% | M14 melanoma 58.9%

O=S(=O)(NCCCNc1nccc(-n2ccc3cccnc32)n1)c1cccc(C(F)(F)F)c1
inactive: DU-145 prostate 101% | K-562 leukemia 100% | MALME-3M melanoma 112% | MDA-MB-231 breast 106% | RXF 393 renal 103% | SF-268 CNS 95.5% | SF-295 CNS 112% | SF-539 CNS 109% | UACC-257 melanoma 108% | M14 melanoma 107%

COc1cc(C2CC(c3ccc4c(c3)OCO4)=NN2C(C)=O)cc(OC)c1OC (stereo not drawn)
active: RXF 393 renal 7.22% | SF-295 CNS -7.31%
inactive: DU-145 prostate 13.7% | K-562 leukemia 18.2% | MALME-3M melanoma 23.3% | MDA-MB-231 breast 61.3% | SF-268 CNS 52.7% | UACC-257 melanoma 66.5% | M14 melanoma 29.3%

Cc1nc2c3c(ncn2n1)Oc1c(c(=O)[nH]c2ccccc12)C3c1ccc(Cl)cc1 (stereo not drawn)
inactive: DU-145 prostate 112% | K-562 leukemia 94.3% | MALME-3M melanoma 105% | MDA-MB-231 breast 87.9% | RXF 393 renal 113% | SF-268 CNS 85.7% | SF-295 CNS 96.2% | SF-539 CNS 93.4% | UACC-257 melanoma 105% | M14 melanoma 105%

O=C(CN1CCN(c2cc3c(cc2F)c(=O)c(C(=O)N/N=C/c2ccccc2O)cn3C2CC2)CC1)N/N=C\c1ccccc1O
active: K-562 leukemia 8.3% | M14 melanoma -27.6%
inactive: DU-145 prostate 21.2% | MALME-3M melanoma 22.3% | MDA-MB-231 breast 25.3% | RXF 393 renal 27.9% | SF-268 CNS 16.6% | SF-295 CNS 21.5% | SF-539 CNS 11.1% | UACC-257 melanoma 20%

COC(=O)[C@]12CC[C@@H](C)[C@H](C)[C@@H]1C1=CC[C@@H]3[C@@]4(C)C(C=O)=C[C@@](C)(COC(=O)c5ccco5)[C@@H]4[C@H](O)C[C@@]3(C)[C@]1(C)CC2
active: DU-145 prostate -74.3% | K-562 leukemia 2.92% | MALME-3M melanoma -63.6% | MDA-MB-231 breast -47.4% | RXF 393 renal -63% | SF-268 CNS 2.92% | SF-295 CNS -76.2% | SF-539 CNS -62.6% | M14 melanoma -23.3%

COc1cc(/C(C#N)=C/c2ccc3c(c2OC)OCO3)cc2c1OCO2
active: RXF 393 renal -14.3% | SF-295 CNS 6% | SF-539 CNS 4.21% | M14 melanoma -3.69%
inactive: DU-145 prostate 11.2% | K-562 leukemia 20.9% | MALME-3M melanoma 37.1% | MDA-MB-231 breast 29.7% | SF-268 CNS 47.1% | UACC-257 melanoma 62.2%

CCCOC(=O)n1cccc1
inactive: DU-145 prostate 108% | K-562 leukemia 115% | MALME-3M melanoma 147% | MDA-MB-231 breast 99% | RXF 393 renal 102% | SF-268 CNS 98.4% | SF-295 CNS 122% | UACC-257 melanoma 102% | M14 melanoma 101%

C=C[C@@H]1C[C@H](O)Cc2c(C)cc(C)cc2N1
inactive: DU-145 prostate 102% | K-562 leukemia 92% | MALME-3M melanoma 103% | MDA-MB-231 breast 101% | RXF 393 renal 108% | SF-268 CNS 97.5% | SF-295 CNS 91.9% | SF-539 CNS 92.3% | UACC-257 melanoma 97.6% | M14 melanoma 98.9%

O=C(/C=C/c1cc(-c2ccc3c(c2)OCO3)n[nH]1)c1ccc2c(c1)OCO2
inactive: DU-145 prostate 104% | K-562 leukemia 82.6% | MALME-3M melanoma 106% | MDA-MB-231 breast 92.4% | RXF 393 renal 94.4% | SF-268 CNS 93.3% | SF-295 CNS 97% | UACC-257 melanoma 96.1% | M14 melanoma 99.6%

CN1CCN(CCCOc2ccc3nc(Nc4ccc(Cl)c(C(F)(F)F)c4)ccc3c2)CC1
active: K-562 leukemia -28.2% | MDA-MB-231 breast -12.9% | M14 melanoma -11.6%
inactive: DU-145 prostate 54.1% | MALME-3M melanoma 55.9% | RXF 393 renal 58.8% | SF-268 CNS 59.7% | SF-295 CNS 56% | SF-539 CNS 47%

COc1ccc(S(=O)(=O)n2ccc(-c3ccc4c(c3)CCC(C)(C)O4)n2)cc1OC
inactive: DU-145 prostate 82.6% | K-562 leukemia 53% | MALME-3M melanoma 114% | MDA-MB-231 breast 82.5% | RXF 393 renal 75.1% | SF-268 CNS 85.3% | SF-295 CNS 63% | SF-539 CNS 97.1% | UACC-257 melanoma 57.1% | M14 melanoma 81.9%

CC(C)OC(=O)N1CCOCC1
inactive: DU-145 prostate 104% | K-562 leukemia 123% | MALME-3M melanoma 94.7% | MDA-MB-231 breast 90.8% | RXF 393 renal 116% | SF-268 CNS 99.7% | SF-295 CNS 113% | UACC-257 melanoma 97.1% | M14 melanoma 103%

COc1ccc(Nc2[nH]n3c(=O)cc(-c4ccccc4)nc3c2C(=O)Nc2ccc(C)cc2)c(OC)c1
inactive: DU-145 prostate 118% | K-562 leukemia 68.4% | MALME-3M melanoma 91.6% | MDA-MB-231 breast 86.2% | RXF 393 renal 92.1% | SF-268 CNS 96.2% | SF-295 CNS 95.7% | SF-539 CNS 81% | UACC-257 melanoma 85.4% | M14 melanoma 95.6%

O=C(NS(=O)(=O)c1ccc2ccccc2c1)n1cc(-c2ccncc2)c(-c2ccc(Cl)c(O)c2)n1
inactive: DU-145 prostate 113% | K-562 leukemia 85.6% | MALME-3M melanoma 17.1% | MDA-MB-231 breast 49.6% | RXF 393 renal 52.9% | SF-268 CNS 96.2% | SF-295 CNS 91.1% | SF-539 CNS 80.9% | UACC-257 melanoma 31.9% | M14 melanoma 28.4%

C=C1C(=O)O[C@H]2[C@H]1CC/C(Cn1cc(-c3cccc(Cl)c3)nn1)=C\CC[C@@]1(C)O[C@@H]21
inactive: SF-295 CNS 72.4%
active: DU-145 prostate -99.4% | K-562 leukemia 0.665% | MALME-3M melanoma -77.3% | MDA-MB-231 breast -54.1% | RXF 393 renal -88.4% | SF-268 CNS -47.9% | SF-539 CNS -76.7% | M14 melanoma -56.4%

C=CCn1c2ccccc2c2c3c(c4c5ccccc5n(CC=C)c4c21)C(=O)N(O)C3=O
inactive: DU-145 prostate 24.9% | K-562 leukemia 27.3% | MALME-3M melanoma 96.1% | MDA-MB-231 breast 39.4% | RXF 393 renal 42.2% | SF-268 CNS 33.7% | SF-295 CNS 16.2% | M14 melanoma 17.2%
active: SF-539 CNS 2.86%

CCCCCCCCCCCCCCCCNC(=O)OC(C)C
inactive: MALME-3M melanoma 81.2% | MDA-MB-231 breast 23.8% | RXF 393 renal 80.1% | SF-268 CNS 64.9% | SF-295 CNS 20.8% | UACC-257 melanoma 95.8% | M14 melanoma 35.7%
active: DU-145 prostate -23.3% | K-562 leukemia 8%

CC(C)(C)c1[nH]nc2c1C(c1cc3ccccc3[nH]c1=O)Nc1cc(C(=O)Nc3ccc(Cl)cc3)ccc1N2 (stereo not drawn)
inactive: DU-145 prostate 83.8% | K-562 leukemia 39.2% | MALME-3M melanoma 80.6% | MDA-MB-231 breast 85.6% | RXF 393 renal 43.9% | SF-268 CNS 62.2% | SF-295 CNS 38.5% | SF-539 CNS 85.8% | UACC-257 melanoma 83.9% | M14 melanoma 53.5%

O=C1/C(=C/c2ccc(Cl)cc2)CN(C(=O)CCN2CCC(=NO)CC2)C/C1=C\c1ccc(Cl)cc1
active: DU-145 prostate -89.2% | K-562 leukemia -13.9% | MALME-3M melanoma -49.5% | MDA-MB-231 breast -83.1% | RXF 393 renal -91.3% | SF-268 CNS -60.1% | SF-295 CNS -76.3% | SF-539 CNS -84.5% | UACC-257 melanoma -76.7% | M14 melanoma -45.2%

Cc1ccc(S(=O)(=O)NC(=O)n2cc(-c3ccncc3)c(-c3ccc(Cl)c(O)c3)n2)cc1
inactive: DU-145 prostate 132% | K-562 leukemia 98.9% | MALME-3M melanoma 65% | MDA-MB-231 breast 89.8% | RXF 393 renal 114% | SF-268 CNS 117% | SF-295 CNS 109% | SF-539 CNS 92.1% | UACC-257 melanoma 99.4% | M14 melanoma 51.2%
